Measured values taken from the supplement of paper PMC8975748.
Structures can show the parent of a compound that is named as a salt.

Test system: Saccharomyces cerevisiae BY4741 SeMeCo community
Test: z-score of subpopulation abundance vs DMSO median, subpopulation auxotrophic for UM; higher = larger share of this subpopulation than in DMSO controls
Conditions: 10 µM; 24 h; SM minimal medium; subpopulation (auxotrophy): UM
Method: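 Fluorescent four-plasmid SeMeCo (self-establishing metabolically cooperating S. cerevisiae BY4741 community; plasmids pH-mRuby2, pL-mWasabi, pU-eCFP, pM-TagRFP657) was grown 24 h in minimal SM medium with each Selleck FDA-approved drug at 10 µM in 384-well plates. Cells were fixed and imaged by high-content confocal microscopy. For each auxotrophic subpopulation (and the prototroph), a z-score gives the deviation from the DMSO vehicle-control population median.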

SMILES	z-score of subpopulation abundance
CN1[C@@H]2CC[C@H]1C[C@@H](OC(=O)[C@H](CO)c1ccccc1)C2 [Hyoscyamine]	-0.14
CC(=O)O[C@H]1C[C@@H]2CC[C@@H]3[C@H](CC[C@@]4(C)[C@H]3C[C@H]([N+]3(C)CCCCC3)[C@@H]4OC(C)=O)[C@@]2(C)C[C@@H]1[N+]1(C)CCCCC1 [Pancuronium dibromide]	-0.06
CN(C)[C@@H]1C(=O)C(C(N)=O)=C(O)[C@@]2(O)C(=O)C3=C(O)c4c(O)cccc4[C@@](C)(O)[C@H]3[C@H](O)[C@@H]12 [Oxytetracycline (Terramycin)]	-0.17
Oc1cccc2cccnc12 [8-Hydroxyquinoline]	-1.16
C[N+]1(C)[C@@H]2C[C@@H](OC(=O)[C@H](CO)c3ccccc3)C[C@H]1[C@@H]1O[C@@H]12 [Methscopolamine]	1.32
CCC1=C[C@H]2CN3CCc4c([nH]c5ccccc45)[C@](C(=O)OC)(C2)[C@H]13 [Catharanthine]	0.1
CCOC(=O)Nc1ccc(NCc2ccc(F)cc2)cc1N [Retigabine 2HCl]	-0.52
Cn1cc(C2=C(c3cn(C4CCN(Cc5ccccn5)CC4)c4ccccc34)C(=O)NC2=O)c2ccccc21	0.73
C[N+]12CCC(CC1)C(OC(=O)C(O)(c1ccccc1)c1ccccc1)C2 (stereo not given) [Clidinium Bromide]	-0.38
N[C@@H]1C[C@H]1c1ccccc1 [Tranylcypromine (2-PCPA) HCl]	-0.34
CN1C(=O)COc2c(C(=O)NC3CN4CCC3CC4)cc(Cl)cc21 (stereo not given) [Azasetron HCl]	0.66
C=CCN1C[C@H](C(=O)N(CCCN(C)C)C(=O)NCC)C[C@@H]2c3cccc4[nH]cc(c34)C[C@H]21 [Cabergoline]	-0.17
O=C(O[C@H]1C[N+]2(CCCOc3ccccc3)CCC1CC2)C(O)(c1cccs1)c1cccs1 [Aclidinium Bromide]	0.73
CC(NC(C)(C)C)C(=O)c1cccc(Cl)c1 (stereo not given) [Amfebutamone (Bupropion) HCl]	-0.25
O=c1[nH]c2ccccc2n1CCCN1CCC(n2c(=O)[nH]c3cc(Cl)ccc32)CC1 [Domperidone]	0.56
CN(C)C(=O)Oc1ccc[n+](C)c1 [Pyridostigmine Bromide]	0.25
CCCN1C[C@H](CSC)C[C@@H]2c3cccc4[nH]cc(c34)C[C@H]21 [Pergolide Mesylate]	-0.77
CN[C@@H]1[C@@H](O)[C@@H](O[C@@H]2[C@@H](O)[C@H](O[C@H]3O[C@H](CN)CC[C@H]3N)[C@@H](N)C[C@H]2N)OC[C@]1(C)O.CN[C@@H]1[C@@H](O)[C@@H](O[C@@H]2[C@@H](O)[C@H](O[C@H]3O[C@H]([C@@H](C)N)CC[C@H]3N)[C@@H](N)C[C@H]2N)OC[C@]1(C)O.CN[C@@H]1[C@@H](O)[C@@H](O[C@@H]2[C@@H](O)[C@H](O[C@H]3O[C@H]([C@@H](C)NC)CC[C@H]3N)[C@@H](N)C[C@H]2N)OC[C@]1(C)O [Gentamicin Sulfate]	-0.75
Nc1nc(N)nc(NC2CC2)n1 [Cyromazine]	0.57
C[N+](C)(C)CCCCCCCCCC[N+](C)(C)C [Decamethonium Bromide]	0.35

SMILES	z-score of subpopulation abundance
N#Cc1nn(-c2c(Cl)cc(C(F)(F)F)cc2Cl)c(N)c1[S+]([O-])C(F)(F)F (stereo not given) [Fipronil]	-0.68
C=CC[C@]1(O)CC[C@H]2[C@@H]3CCC4=CC(=O)CCC4=C3C=C[C@@]21C [Altrenogest]	-0.72
C=C(C)[C@H]1Cc2c(ccc3c2O[C@@H]2COc4cc(OC)c(OC)cc4[C@@H]2C3=O)O1 [Rotenone (Barbasco)]	0.29
Oc1cc(Cl)ccc1Oc1ccc(Cl)cc1Cl [Triclosan]	-2.84
CC(C)(O)C(Cl)(Cl)Cl [Chlorobutanol]	0.14
CNC1CC(N)C(O)C(OC2OC(CO)C(O)C3OC4(OC(C(N)CO)C(O)C(O)C4O)OC23)C1O (stereo not given) [Hygromycin B]	0.06
NC(=O)CN1CCCC1=O [Piracetam]	0.74
CN1c2ccccc2C(NCCCCCCC(=O)O)c2ccc(Cl)cc2S1(=O)=O (stereo not given) [Tianeptine sodium]	0.21
C[C@@H]1O[C@@H](O[C@H]2C[C@@H](O)[C@]3(CO)[C@H]4[C@H](O)C[C@]5(C)[C@@H](C6=CC(=O)OC6)CC[C@]5(O)[C@@H]4CC[C@]3(O)C2)[C@H](O)[C@H](O)[C@H]1O [Ouabain]	0.06
CC[C@@]1(O)C(=O)OCc2c1cc1n(c2=O)Cc2cc3ccccc3nc2-1 [Camptothecin]	0.1
COc1ccc(C(CN(C)C)C2(O)CCCCC2)cc1 (stereo not given) [Venlafaxine]	0.35
O=[N+]([O-])C(Br)(CO)CO [Bronopol]	-0.1
CN[C@@H]1[C@@H](O)[C@@H](O[C@@H]2[C@@H](O)[C@H](O[C@H]3O[C@H]([C@@H](C)O)[C@@H](O)[C@H](O)[C@H]3N)[C@@H](N)C[C@H]2N)OC[C@]1(C)O [Geneticin (G418 Sulfate)]	-0.56
CC[C@H]1CN2CC[C@]3(C(=O)Nc4ccccc43)[C@@H]2C[C@@H]1/C(=C\OC)C(=O)OC [Rhynchophylline]	1.19
CC(C)=CCOc1c2occc2cc2ccc(=O)oc12 [Imperatorin]	0.52
C[C@@H]1CC[C@H]2[C@@H](C)C(=O)O[C@@H]3O[C@@]4(C)CC[C@@H]1[C@]32OO4 [Artemisinin]	-0.66
CN(C)[C@@H]1C(=O)C(C(N)=O)=C(O)[C@@]2(O)C(=O)C3=C(O)c4c(O)cccc4[C@@](C)(O)[C@H]3C[C@@H]12 [Tetracycline HCl]	0.64
CC[C@@H](C(N)=O)N1CCCC1=O [Levetiracetam]	-0.62
CC1(C)SC2C(N)C(=O)N2C1C(=O)O (stereo not given) [6-Aminopenicillanic acid]	0.97
Cc1cc(C(C#N)c2ccc(Cl)cc2)c(Cl)cc1NC(=O)c1cc(I)cc(I)c1O (stereo not given) [Closantel]	-0.03
